Assay outcomes: PubChem, National Center for Advancing Translational Sciences (NCATS)
FMDV inh = High Throughput Screening for Foot and Mouth Disease Virus Antivirals; FMDV antiviral cell-based qHTS; Potency, µM (top dose mostly 57.9 µM), most hits filed as inhibitors; actives 1.2% (n = 410,000); calls by dose curve; tested in HEK293T cells; also: read-out not given here; nearly all actives have a fitted effect of over 45% in size
SARS PLP yeast = qHTS of Yeast-based Assay for SARS-CoV PLP; AID 485353, 2010; Potency, µM (highest dose often 32.9 µM), most hits filed as activators; S. cerevisiae expressing SARS-CoV PLpro, growth rescue; actives 0.19% (n = 330,000); calls by dose curve; also: nearly all actives have a fitted effect of over 55% in size
LASV entry inh = qHTS for Inhibitors of binding or entry into cells for Lassa Virus | Potency, µM (titrated, usually from 37.9 µM), hits mostly inhibitors | AID 540256, 2011 | actives 1.2% (n = 300,000) | Lassa virus pseudotype entry inhibition, cell reporter; calls by dose curve; tested in HEK293 cells; also: nearly all actives have a fitted effect of over 50% in size
HCMV antiviral = qHTS Assay for inhibitors of the human cytomegalovirus (HCMV); actives 4.5% (n = 410,000); activity change, negative = inhibition, % at 57.5 µM; HFF cells, HCMV-luciferase reporter, 72 h; stronger effect = lower value; in the data active = activity change below about -60%; inconclusive = no clear call, values can overlap the other calls; inactive = above about -39%
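After 16 h attachment at 37C, HFF cells received test compound and HCMV-luciferase (1 PFU/cell); reporter luminescence read 72 h later, data normalized against buffer-only and known inhibitor Salinomycin.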
Marburg entry inh = qHTS for inhibitors of binding or entry into cells for Marburg Virus; Marburg virus pseudotyped entry inhibition, cell reporter; Potency, µM (titrated, usually from 37.8 µM), actives largely listed as inhibitors; actives 1.8% (n = 300,000); calls by dose curve; tested in HEK293 cells
HCV inh = qHTS Assay for Inhibitors of Hepatitis C Virus (HCV); Potency, µM (top dose mostly 41.8 µM), actives largely listed as inhibitors; actives 3.4% (n = 340,000); AID 651820, 2012; Huh7.5.1 HCVcc-Cre infection, luciferase reporter, 44 h; active = well fitted inhibition curve with a large enough effect; inconclusive = small, poorly fitted or top-dose-only effect, or another doubt; inactive = no such curve, though single readings can be large or run the other way
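Antiviral activity was scored by luciferase reporter output from cells infected with HCVcc-Cre (~0.5 moi) in presence of compound, 44 h infection period, cells seeded 1,000/well 4 h prior.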
Large screens that a line does not name were inactive; ! = not confirmed by another sample. In the library only some 8% were active in any assay of this set; here they are far more common.

Cc1cccc2cc3c(N)c(C(=O)N4CCOCC4)sc3nc12	SARS PLP yeast inconclusive, LASV entry inh 11µM, Marburg entry inh inconclusive, HCV inh inconclusive
CCN1C(=O)CC(CC(=O)N2CCC(c3nc4ccc(F)cc4[nH]3)CC2)(c2ccccc2C)C1=O (stereo unspecified)	none (no result: SARS PLP yeast, LASV entry inh, HCMV antiviral, Marburg entry inh, HCV inh)
O=C(CSC1=Nc2ccccc2N=C(c2ccc(F)cc2)C1)Nc1ccc(Cl)cc1	LASV entry inh inconclusive (no result: SARS PLP yeast, Marburg entry inh, HCV inh)
COc1ccc(C(=O)C[n+]2ccc3c(c2)nc(-c2ccccc2)n3C)cc1	HCMV antiviral -91
CC(=O)[O][Hg][c]1ccccc1	FMDV inh 4.5µM (no result: SARS PLP yeast, LASV entry inh, HCMV antiviral, Marburg entry inh, HCV inh)
CC(C)[C@H](O)CC[C@@H](C)C1CC[C@H]2C3CC=C4C[C@@H](O)CC[C@]4(C)C3CC[C@]12C (stereo partly specified)	none (no result: SARS PLP yeast, LASV entry inh, HCMV antiviral, Marburg entry inh, HCV inh)
COC(=O)[C@]1(C)CCC[C@@]2(C)C3CC[C@@]4(C)C[C@]3(CCC21)CC(=O)N4Cc1ccc(OC)cc1 (stereo partly specified)	FMDV inh inconclusive, HCV inh 13µM (no result: LASV entry inh, Marburg entry inh)
Cc1ccc(CS(=O)Cc2ccc(C(=O)NCc3cccs3)o2)cc1 (stereo unspecified)	none (no result: LASV entry inh, Marburg entry inh)
C=CCSC(=S)NC1CCS(=O)(=O)C1 (stereo unspecified)	FMDV inh 13µM, HCMV antiviral inconclusive, Marburg entry inh inconclusive
COc1cc(/C=C2\N=C(c3ccccc3)NNC2=O)cc(OC)c1OC	LASV entry inh inconclusive, HCMV antiviral -81.1, Marburg entry inh inconclusive
CN1CCN(CC(O)COc2ccc(C34CC5CC(CC(C5)C3)C4)cc2)CC1 (stereo unspecified)	HCMV antiviral inconclusive, Marburg entry inh inconclusive, HCV inh 10µM
COc1ccc(S[C@]2(C(=O)N3CCCC3)CC(=O)N(c3ccc(C#N)cc3)[C@@H]2c2ccc(OC)cc2)cc1	none (no result: FMDV inh, SARS PLP yeast, LASV entry inh, Marburg entry inh, HCV inh)
CCC(C)c1ccccc1NC(=O)COC(=O)c1ccc2[nH]c3c(c2c1)CCCC3 (stereo unspecified)	FMDV inh 28µM, LASV entry inh inconclusive, HCMV antiviral -100, Marburg entry inh 2.2µM, HCV inh inconclusive
COc1ccc(S(=O)(=O)N2N=C(c3ccc(NS(C)(=O)=O)cc3)CC2c2ccco2)cc1 (stereo unspecified)	LASV entry inh 0.65µM
O=C(NCCn1ccc2ccccc21)c1ccc(S(=O)(=O)N2CCCCC2)cc1	FMDV inh inconclusive, HCMV antiviral -67, HCV inh inconclusive (no result: LASV entry inh, Marburg entry inh)
FC(F)(F)Oc1ccc2c(c1)NC(c1ccncc1)=NC(c1cccs1)=N2	Marburg entry inh inconclusive (no result: SARS PLP yeast, HCV inh)
CCCCCCCCC[n+]1cccc2c3ccccc3ccc21	LASV entry inh 2.8µM, Marburg entry inh 2µM, HCV inh 4.5µM (no result: HCMV antiviral)
CC(C)(C)c1ccc(C(O)CCCN2CCC(C(O)(c3ccccc3)c3ccccc3)CC2)cc1 (stereo unspecified)	FMDV inh inconclusive, LASV entry inh 2.9µM!, Marburg entry inh 2.2µM!
CCOc1cc(CNCc2ccncc2)cc(Br)c1OCc1ccc(F)cc1	FMDV inh 15.8µM, HCMV antiviral -65.0, Marburg entry inh inconclusive, HCV inh 10µM
CN(Cc1ccc(Cl)cc1)C(=O)c1cc(S(=O)(=O)N2CCOCC2)ccc1N1CCCC1	none
NC(=O)COc1ccccc1	none (no result: LASV entry inh, Marburg entry inh)
Cc1c([N+](=O)[O-])cc(C(=O)Oc2cccc(C(=S)N3CCOCC3)c2)cc1[N+](=O)[O-]	none
NS(=O)(=O)c1nn2cc(-c3ccccc3)nc2s1	none (no result: SARS PLP yeast, LASV entry inh, HCMV antiviral, Marburg entry inh, HCV inh)
COc1ccc(S(=O)(=O)N2N=C(c3cccc(NS(C)(=O)=O)c3)CC2c2ccco2)cc1 (stereo unspecified)	HCMV antiviral inconclusive (no result: LASV entry inh, Marburg entry inh)
O=C(CSc1ccccc1F)NCC(c1cccs1)N1CCOCC1 (stereo unspecified)	none (no result: LASV entry inh, Marburg entry inh)
COc1ccccc1-n1c(CNC(=O)c2ccc(S(=O)(=O)N3CCCCC3)cc2)n[nH]c1=S	HCMV antiviral -70
NNc1ccc2c(C(F)(F)F)cc(C(F)(F)F)nc2n1	HCV inh inconclusive
COc1ccc(NC(=O)c2cc3c(s2)CCC(C)C3)cc1S(=O)(=O)N1CCOCC1 (stereo unspecified)	FMDV inh 28µM, LASV entry inh 23µM, HCMV antiviral -100, Marburg entry inh inconclusive, HCV inh inconclusive
COc1ccc(C(=O)[C@@H]2CCCCC2=O)cc1	none (no result: FMDV inh, SARS PLP yeast, LASV entry inh, HCMV antiviral, HCV inh)
CCOC(=O)C1(CCOc2ccccc2)CCN(Cc2cccn2-c2ncccn2)CC1	LASV entry inh inconclusive, Marburg entry inh 8.9µM
